Source: PubChem BioAssay (NCATS)
Results filed as inconclusive are left out. A number with no mark means an inactive call. Calls of active or inactive are those of the source. The call rests on the fitted dose curve; in most records, active means well fitted curve in the direction sought with a large enough effect; inconclusive means small, poorly fitted or top-dose-only effect, or another doubt; inactive means no such curve, though single readings can be large; an effect the other way counts as inactive or inconclusive.

system: not listed separately; assay: qHTS for Inhibitors of the Aldehyde Dehydrogenase Family (ALDH1A2, ALDH1A3, ALDH2, ALDH3A1) (AID 2061307); conditions: ALDH inhibition qHTS; series mostly up to 50.3 µM; activity change, negative = inhibition: at the top concentration; further: nearly all actives have a fitted effect of over 50% in size; on Potency: test system not described further here; on activity change, negative = inhibition: on the % scale 0 is the no-effect control and ±100 the full control effect
Potency means the concentration at half of the fitted maximal effect.

Row | Structure (SMILES) | activity change, negative = inhibition | Potency
1 | O=C(O)c1cc(C(F)(F)F)ccc1N1CC[C@H](OCc2ccccn2)C1 | -7.74% | –
2 | COCC(=O)NC/C=C/c1ccc2ncnc(Nc3ccc(Oc4ccc(C)nc4)c(C)c3)c2c1 | – | 7.12 µM (active)
3 | N#Cc1ccc2[nH]cc(CCCCN3CCN(c4ccc5oc(C(N)=O)cc5c4)CC3)c2c1 | – | 2.24 µM (active)
4 | COc1cccc(CNC(=O)Nc2nc(-c3ccncc3)cs2)c1 | – | 2.01 µM (active)
5 | CC1=CCC2C(C)(CO)CCCC2(CO)C1CO (centres undefined) | -22.9% | –
6 | O=C(/C=C/c1ccc(O)c(O)c1)O[C@H]1[C@H](OC2CCCCC2O)O[C@H](CO)[C@@H](O)[C@@H]1O (some centres undefined) | -27.1% [at 34.4 µM] | –
7 | Cc1nnc(C(=O)NC(C)(C)c2nc(C(=O)NCc3ccc(F)cc3)c(O)c(=O)n2C)o1 | – | 1.59 µM (active)

target: Aldehyde dehydrogenase, mitochondrial (Homo sapiens) (UniProt P05091); assay: qHTS for Inhibitors of the Aldehyde Dehydrogenase Family (ALDH2) Primary screen (AID 2061308); conditions: ALDH2 enzyme inhibition qHTS, 1536-well; series mostly up to 56 µM; activity change, negative = inhibition: at the top concentration; further: nearly all actives have a fitted effect of over 55% in size;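 on activity change, negative = inhibition: plate controls were vehicle for no effect and reference inhibitor for full effect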

Row | Structure (SMILES) | activity change, negative = inhibition | Potency
8 | CC(C)(O)C1CC=C(C(=O)OCC2OC(Oc3c(O)cc(C(=O)O)cc3O)C(O)C(O)C2O)CC1 (centres undefined) | -13.4% [at 28 µM] | –
9 | Cc1ccc2nc3sc(C(=O)NC4CCCC4)cc3cc2c1 | -7.1% [at 81.8 µM] | –
10 | COc1ccc(C(=O)N(Cc2ccco2)Cc2cccs2)c(O)c1 | -15.4% | –
11 | COc1ccnc(NC(=S)N2CCN(c3ccc(Cl)c(Cl)c3)CC2)c1 | – | 15.8 µM (active)
12 | CNc1oc(-c2ccc3c(c2)OCCO3)nc1C#N | 19.7% | –
13 | Cc1ccc(OCCn2c(CCNC(=O)c3cccc(N)c3)nc3ccccc32)cc1 | 11.2% | –
14 | Nc1ncc(-c2cccc(-c3nn4c(=O)cc(N5CCNCC5)nc4s3)c2)cn1 | -4.37% | –
15 | OC[C@H]1O[C@@H](OC/C=C/c2ccc(O)cc2)[C@H](O)[C@@H](O)[C@@H]1O | -2.22% | –
16 | Cc1ccc(CNc2ccc(N3CCN(C(=O)OC(C)(C)C)CC3)cc2)cc1 | -1.33% | –
17 | O=C1c2ccccc2NC(c2ccc(-c3ccc(F)cc3)o2)N1O (centres undefined) | – | 3.55 µM (active)
18 | O=C(O)c1cc(C(F)(F)F)ccc1N1CC[C@H](OCc2ccccn2)C1 | -21.9% | –
19 | C#CCCCn1cc(-c2cccc3c2N[C@@H](C)CC(=O)N3)cn1 | 14.1% | –
20 | O=C1c2ccccc2NC(c2ccc(-c3ccc(-c4ccccc4)cc3)o2)N1O (centres undefined) | – | 1.58 µM (active)
21 | Cc1c(C(=O)OCC2CCCO2)[nH]c2c1C(=O)CCC2 (centres undefined) | -1.32% | –
22 | Cc1ccc2nc3sc(C(=O)NC4CCCCC4)cc3cc2c1 | -7.22% | –
23 | NC(=O)[C@H](O[C@@H]1O[C@H](CO)[C@@H](O)[C@H](O)[C@H]1O)c1ccccc1 | -8.42% | –
24 | CNCc1cc(-c2ccccc2F)n(S(=O)(=O)c2cccnc2)c1 | 20.9% | –
25 | Cc1nc(NCc2ccc(-c3cccnc3)cc2)c2ccccc2n1 | 1.27% | –
26 | N#Cc1c(-c2ccc(Cl)c([N+](=O)[O-])c2)no[n+]1[O-] | – | 0.398 µM (active)

Row | Structure (SMILES) | activity change, negative = inhibition | Potency
27 | O=C(/C=C/c1cccnc1)Nc1cccc([S+](=O)([O-])Nc2ccccc2F)c1 | -11.8% | –
28 | Cc1ccc(-c2cc(C(=O)Nc3cccc(S(N)(=O)=O)c3)c3ccccc3n2)cc1C | -5.97% | –
29 | COCC(=O)NC/C=C/c1ccc2ncnc(Nc3ccc(Oc4ccc(C)nc4)c(C)c3)c2c1 | 3.09% | –
30 | N#Cc1ccc2[nH]cc(CCCCN3CCN(c4ccc5oc(C(N)=O)cc5c4)CC3)c2c1 | 12% | –
31 | CC(C)CC1NC(=O)C2CC3(O)c4ccccc4NC3N2C1=O (centres undefined) | -13.7% | –
32 | COc1cccc(CNC(=O)Nc2nc(-c3ccncc3)cs2)c1 | 28.9% | –
33 | C=C[C@H]1C(O[C@@H]2O[C@H](CO)[C@@H](O)[C@H](O)[C@H]2O)OC=C2C(=O)N3CCc4c([nH]c5ccccc45)C3CC21 (some centres undefined) | 3.35% [at 28 µM] | –
34 | CC1=CCC2C(C)(CO)CCCC2(CO)C1CO (centres undefined) | -17% | –
35 | CC(=O)NC(C)c1cc(Cl)c2cccnc2c1O (centres undefined) | -3.7% | –
36 | O=C(/C=C/c1ccc(O)c(O)c1)O[C@H]1[C@H](OC2CCCCC2O)O[C@H](CO)[C@@H](O)[C@@H]1O (some centres undefined) | -26.4% [at 28 µM] | –
37 | Cc1c(-c2ccccc2)no[n+]1[O-] | 12.8% | –
38 | c1cc(NCCc2c[nH]c3ccccc23)cc(Nc2ccncc2)c1 | – | 10 µM (active)
39 | [O-][n+]1onc(-c2ccccc2)c1/C=N/O | 2.29% | –
40 | O=C(OCC#CCSc1nnc(-c2cccc3ccccc23)o1)C1CC1 | -15.5% | –
41 | Cc1ccnc(NC(=S)N2CCN(c3cccc(Cl)c3Cl)CC2)c1 | – | 6.31 µM (active)
42 | COc1ccc(C2Nc3ccccc3C(=O)N2Cc2ccccc2)cc1COc1ccc(F)cc1 (centres undefined) | -5.28% | –
43 | Cc1nnc(C(=O)NC(C)(C)c2nc(C(=O)NCc3ccc(F)cc3)c(O)c(=O)n2C)o1 | -2.26% | –
44 | Clc1nc(CN2CCOCC2)nc2sc3c(c12)CCCC3 | -29.2% | –
